# Results published in article PMC5700166.
# Columns and labels:
# Test in all cases: protein-binding microarray (PBM); PBM: ~300 nM protein, 6 mM HEPES pH 7.8, 80 mM KCl, 0.5 mM EDTA, 0.5 mM EGTA, 6% glycerol, 35 ng/ul poly-dIdC, 1% milk, 1 h, room temperature; Ap Aiptasia and Nv Nematostella (sea anemones) / Co Capsaspora / Aq Amphimedon (sponge) / Dm Drosophila / Hu human; RHD is the Rel homology domain; high values mean tight binding
# Settings in all cases: dsDNA, one strand shown
# GST-Ap-NF-kB RHD = target: T1, GST-Ap-NF-kB RHD (Exaiptasia pallida (Aiptasia), UniProt A0A913YAJ5 2-422)
# T1 sequence: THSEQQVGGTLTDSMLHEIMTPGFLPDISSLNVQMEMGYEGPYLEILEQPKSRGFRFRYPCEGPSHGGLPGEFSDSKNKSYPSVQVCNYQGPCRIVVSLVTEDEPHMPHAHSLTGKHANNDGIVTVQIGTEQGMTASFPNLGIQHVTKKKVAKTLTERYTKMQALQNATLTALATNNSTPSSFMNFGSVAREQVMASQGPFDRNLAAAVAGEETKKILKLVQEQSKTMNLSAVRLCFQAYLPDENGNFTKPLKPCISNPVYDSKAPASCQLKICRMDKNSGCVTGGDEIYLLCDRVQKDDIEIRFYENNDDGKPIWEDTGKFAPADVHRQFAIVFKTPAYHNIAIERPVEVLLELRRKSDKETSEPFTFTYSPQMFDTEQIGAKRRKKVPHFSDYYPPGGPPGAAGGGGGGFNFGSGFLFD
# [1] = target: T2, GST-Nv-NF-kB (Cys allele) (Nematostella vectensis, UniProt E5G601 2-411)
# T2 sequence: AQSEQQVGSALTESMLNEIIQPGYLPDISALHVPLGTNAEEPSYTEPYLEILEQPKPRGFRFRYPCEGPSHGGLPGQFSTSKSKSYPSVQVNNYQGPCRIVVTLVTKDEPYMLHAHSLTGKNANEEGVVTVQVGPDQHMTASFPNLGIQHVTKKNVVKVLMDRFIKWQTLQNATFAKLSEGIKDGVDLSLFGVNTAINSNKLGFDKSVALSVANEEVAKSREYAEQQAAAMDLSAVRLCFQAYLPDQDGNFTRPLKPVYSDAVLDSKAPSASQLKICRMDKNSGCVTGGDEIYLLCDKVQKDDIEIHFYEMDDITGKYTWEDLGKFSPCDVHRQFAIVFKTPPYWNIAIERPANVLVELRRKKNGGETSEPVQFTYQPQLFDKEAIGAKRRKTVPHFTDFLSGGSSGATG
# GST-Co-NF-kB = target: T3, GST-Co-NF-kB (Capsaspora owczarzaki, UniProt F1ARL5 200-546)
# T3 sequence: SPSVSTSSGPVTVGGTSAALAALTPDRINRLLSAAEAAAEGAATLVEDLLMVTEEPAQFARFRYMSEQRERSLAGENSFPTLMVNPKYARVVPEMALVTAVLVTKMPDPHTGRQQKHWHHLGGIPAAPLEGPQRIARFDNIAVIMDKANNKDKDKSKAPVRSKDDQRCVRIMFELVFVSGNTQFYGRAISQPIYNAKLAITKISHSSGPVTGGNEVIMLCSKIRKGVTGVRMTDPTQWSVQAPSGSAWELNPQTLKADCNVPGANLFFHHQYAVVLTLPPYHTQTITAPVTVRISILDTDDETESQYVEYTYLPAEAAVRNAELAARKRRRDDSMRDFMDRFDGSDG
# GST-Dm-Relish = target: T4, GST-Dm-Relish (Drosophila melanogaster, UniProt Q94527 99-473)
# T4 sequence: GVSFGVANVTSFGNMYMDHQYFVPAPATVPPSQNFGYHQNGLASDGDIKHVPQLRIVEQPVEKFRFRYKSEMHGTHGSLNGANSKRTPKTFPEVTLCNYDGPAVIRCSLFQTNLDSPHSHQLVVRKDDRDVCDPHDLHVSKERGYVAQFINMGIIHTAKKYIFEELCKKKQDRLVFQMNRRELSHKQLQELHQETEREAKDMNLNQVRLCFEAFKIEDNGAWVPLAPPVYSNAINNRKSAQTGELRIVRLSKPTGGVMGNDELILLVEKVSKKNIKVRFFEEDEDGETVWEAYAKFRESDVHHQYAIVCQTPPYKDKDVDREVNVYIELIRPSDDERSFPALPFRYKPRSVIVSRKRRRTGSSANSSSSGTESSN
# GST-Aq-NF-kB = target: T5, GST-Aq-NF-kB (Amphimedon queenslandica, UniProt A9Y5G7 2-389)
# T5 sequence: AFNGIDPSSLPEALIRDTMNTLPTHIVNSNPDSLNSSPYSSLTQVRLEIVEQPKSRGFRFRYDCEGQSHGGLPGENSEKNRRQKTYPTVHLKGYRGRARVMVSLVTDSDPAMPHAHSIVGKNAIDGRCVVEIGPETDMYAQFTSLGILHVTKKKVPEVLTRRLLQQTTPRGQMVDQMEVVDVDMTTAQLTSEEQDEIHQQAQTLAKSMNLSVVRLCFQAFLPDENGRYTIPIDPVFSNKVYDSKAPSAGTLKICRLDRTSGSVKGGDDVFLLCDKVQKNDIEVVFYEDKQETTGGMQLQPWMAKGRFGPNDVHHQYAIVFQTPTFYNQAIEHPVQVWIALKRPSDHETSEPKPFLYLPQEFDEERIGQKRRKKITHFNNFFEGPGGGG
# GST-Hu-p50 = GST-Hu-p50 (Homo sapiens, UniProt P19838 7-356)
# GST-Hu-p50, sequence (P19838 7-356): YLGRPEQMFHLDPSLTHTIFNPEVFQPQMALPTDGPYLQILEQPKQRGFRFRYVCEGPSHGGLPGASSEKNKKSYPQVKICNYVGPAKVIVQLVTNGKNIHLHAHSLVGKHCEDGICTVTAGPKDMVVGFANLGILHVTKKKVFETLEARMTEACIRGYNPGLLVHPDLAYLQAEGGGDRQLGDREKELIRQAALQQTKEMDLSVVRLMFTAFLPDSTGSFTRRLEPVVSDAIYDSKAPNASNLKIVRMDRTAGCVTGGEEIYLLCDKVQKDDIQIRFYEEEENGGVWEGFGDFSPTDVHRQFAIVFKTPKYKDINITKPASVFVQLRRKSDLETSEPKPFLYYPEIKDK
sequence,measurement,setting,value
CCGATTAACATCAGGAACCCCCCTGATGTTAATCGGGTCTTGATTCGCTTGACGCTGCTG,binding signal,GST-Ap-NF-kB RHD,8.98 z-score
same,binding signal,[1],6.2 z-score
same,binding signal,GST-Co-NF-kB,3.38 z-score
same,binding signal,GST-Dm-Relish,9.74 z-score
same,binding signal,GST-Aq-NF-kB,7.32 z-score
same,binding signal,GST-Hu-p50,5.86 z-score
CCGATTAACATCAGGGGCTTACCTGATGTTAATCGGGTCTTGATTCGCTTGACGCTGCTG,binding signal,GST-Ap-NF-kB RHD,4.59 z-score
same,binding signal,[1],6.21 z-score
same,binding signal,GST-Co-NF-kB,1.88 z-score
same,binding signal,GST-Dm-Relish,5.58 z-score
same,binding signal,GST-Aq-NF-kB,7.25 z-score
same,binding signal,GST-Hu-p50,4.8 z-score
CCGATTAACATCACAAATACCCCTGATGTTAATCGGGTCTTGATTCGCTTGACGCTGCTG,binding signal,GST-Ap-NF-kB RHD,5.46 z-score
same,binding signal,[1],4.42 z-score
same,binding signal,GST-Co-NF-kB,4.04 z-score
same,binding signal,GST-Dm-Relish,3.75 z-score
same,binding signal,GST-Aq-NF-kB,4.3 z-score
same,binding signal,GST-Hu-p50,5.3 z-score
CCGATTAACATCAGGATGTCCCCTGATGTTAATCGGGTCTTGATTCGCTTGACGCTGCTG,binding signal,GST-Ap-NF-kB RHD,6.09 z-score
same,binding signal,[1],4.93 z-score
same,binding signal,GST-Co-NF-kB,2.61 z-score
same,binding signal,GST-Dm-Relish,5.89 z-score
same,binding signal,GST-Aq-NF-kB,5.87 z-score
same,binding signal,GST-Hu-p50,4.51 z-score
CCGATTAACATCAGAAATTACCCTGATGTTAATCGGGTCTTGATTCGCTTGACGCTGCTG,binding signal,GST-Ap-NF-kB RHD,3.88 z-score
same,binding signal,[1],6.24 z-score
same,binding signal,GST-Co-NF-kB,2.87 z-score
same,binding signal,GST-Dm-Relish,4.39 z-score
same,binding signal,GST-Aq-NF-kB,5.95 z-score
same,binding signal,GST-Hu-p50,4.72 z-score
CCGATTAACATCAAATACCCCCCTGATGTTAATCGGGTCTTGATTCGCTTGACGCTGCTG,binding signal,GST-Ap-NF-kB RHD,7.87 z-score
same,binding signal,[1],5.54 z-score
same,binding signal,GST-Co-NF-kB,6.37 z-score
same,binding signal,GST-Dm-Relish,6.76 z-score
same,binding signal,GST-Aq-NF-kB,6.24 z-score
same,binding signal,GST-Hu-p50,5.42 z-score
CCGATTAACATCAAGAAAATCCCTGATGTTAATCGGGTCTTGATTCGCTTGACGCTGCTG,binding signal,GST-Ap-NF-kB RHD,5.56 z-score
same,binding signal,[1],5.43 z-score
same,binding signal,GST-Co-NF-kB,2.27 z-score
same,binding signal,GST-Dm-Relish,6.64 z-score
same,binding signal,GST-Aq-NF-kB,5.58 z-score
same,binding signal,GST-Hu-p50,4.6 z-score
CCGATTAACATCAGGGGGTTCACTGATGTTAATCGGGTCTTGATTCGCTTGACGCTGCTG,binding signal,GST-Ap-NF-kB RHD,5.94 z-score
same,binding signal,[1],4.09 z-score
same,binding signal,GST-Co-NF-kB,2.91 z-score
same,binding signal,GST-Dm-Relish,10.4 z-score
same,binding signal,GST-Aq-NF-kB,5.84 z-score
same,binding signal,GST-Hu-p50,5.34 z-score
CCGATTAACATCAGGGACGCCCCTGATGTTAATCGGGTCTTGATTCGCTTGACGCTGCTG,binding signal,GST-Ap-NF-kB RHD,6.59 z-score
same,binding signal,[1],5.71 z-score
same,binding signal,GST-Co-NF-kB,1.13 z-score
same,binding signal,GST-Dm-Relish,7.12 z-score
same,binding signal,GST-Aq-NF-kB,7.88 z-score
same,binding signal,GST-Hu-p50,4.5 z-score
CCGATTAACATCAAAATTCCCTGTGATGTTAATCGGGTCTTGATTCGCTTGACGCTGCTG,binding signal,GST-Ap-NF-kB RHD,4.81 z-score
same,binding signal,[1],6.86 z-score
same,binding signal,GST-Co-NF-kB,4.2 z-score
same,binding signal,GST-Dm-Relish,5.96 z-score
same,binding signal,GST-Aq-NF-kB,6.37 z-score
same,binding signal,GST-Hu-p50,5.07 z-score
CCGATTAACATCAGGCCTTCCCCTGATGTTAATCGGGTCTTGATTCGCTTGACGCTGCTG,binding signal,GST-Ap-NF-kB RHD,6.39 z-score
same,binding signal,[1],6.79 z-score
same,binding signal,GST-Co-NF-kB,2.84 z-score
same,binding signal,GST-Dm-Relish,9.6 z-score
same,binding signal,GST-Aq-NF-kB,7.14 z-score
same,binding signal,GST-Hu-p50,4.63 z-score
CCGATTAACATCAGGGGGAGTCATGATGTTAATCGGGTCTTGATTCGCTTGACGCTGCTG,binding signal,GST-Ap-NF-kB RHD,5.67 z-score
same,binding signal,[1],4.38 z-score
same,binding signal,GST-Co-NF-kB,4.79 z-score
same,binding signal,GST-Dm-Relish,3.88 z-score
same,binding signal,GST-Aq-NF-kB,4.55 z-score
same,binding signal,GST-Hu-p50,4.72 z-score
CCGATTAACATCAAAGAGCCCCCTGATGTTAATCGGGTCTTGATTCGCTTGACGCTGCTG,binding signal,GST-Ap-NF-kB RHD,4.73 z-score
same,binding signal,[1],4.16 z-score
same,binding signal,GST-Co-NF-kB,1.68 z-score
same,binding signal,GST-Dm-Relish,3.94 z-score
same,binding signal,GST-Aq-NF-kB,5.01 z-score
same,binding signal,GST-Hu-p50,4.43 z-score
